Source: PubChem BioAssay (Tox21)
Values joined by “and” are separate entries in the source; they are usually repeats but may differ in a detail not shown here. Equal values may be shown once. Results filed as inconclusive are left out. Where a call stands in place of a potency, no number is given. More than one record can exist for a structure, and the calls need not agree. Active and inactive are the calls of the source. Calls come from the whole dose curve; as a rule, active = well fitted curve in the direction sought with a large enough effect in the repeat runs; inconclusive = weak or mixed curves; inactive = no such curve, though single readings can be large; an effect the other way counts as inactive or inconclusive.

Test: qHTS assay to identify small molecule antagonists of the retinoid acid receptor (RAR) signaling pathway - cell viability counter screen (AID 1159551); note: nearly all actives have a fitted effect of over 35% in size
Conditions: C3RL4 cells viability, ATP luminescence (CellTiter-Glo), 6 h; series mostly up to 92.4 µM; activity change, negative = cytotoxicity: at the top concentration
In short: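 Following overnight attachment, C3RL4 reporter cells received DMSO-dissolved compounds and then retinol (1 uM final). Six hours later at 37 C, ATP content was measured by CellTiter-Glo luminescence.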

Compound	Potency
Cc1cccc([N+](=O)[O-])c1C	inactive
Cc1[nH]c(=O)c(C#N)cc1-c1ccncc1	inactive
CN1C(C(=O)Nc2ccccn2)=C(O)c2ccccc2S1(=O)=O	inactive
c1ccc(Nc2ccccc2)cc1	inactive
OC[C@H]1O[C@@H]2O[C@H]3[C@H](O)[C@@H](O)[C@@H](O[C@H]4[C@H](O)[C@@H](O)[C@@H](O[C@H]5[C@H](O)[C@@H](O)[C@@H](O[C@H]6[C@H](O)[C@@H](O)[C@@H](O[C@H]7[C@H](O)[C@@H](O)[C@@H](O[C@H]8[C@H](O)[C@@H](O)[C@@H](O[C@H]1[C@H](O)[C@H]2O)O[C@@H]8CO)O[C@@H]7CO)O[C@@H]6CO)O[C@@H]5CO)O[C@@H]4CO)O[C@@H]3CO	inactive
C=CC(C)(CCC=C(C)C)OC(C)=O (stereo not drawn)	inactive
Brc1cc(Oc2cc(Br)c(Br)c(Br)c2Br)c(Br)c(Br)c1Br	inactive
O=[N+]([O-])c1ccc2c(c1)Cc1ccccc1-2	inactive
CC(C)OC=O	inactive
O=CCc1ccccc1	inactive
CCCCOCCOCCO	inactive
CC(C(=O)O)c1cccc(C(=O)c2ccccc2)c1 (stereo not drawn)	inactive
Cc1ccc2c(n1)Oc1ccc(C(C)C(=O)OCC(=O)N(C)C)cc1C2 (stereo not drawn)	inactive
CCCCCCCCCCCO	inactive
CCC(C)c1ccccc1O (stereo not drawn)	inactive
NC=O	inactive
C#C[C@]1(O)CC[C@H]2[C@@H]3CCc4cc(OC)ccc4[C@H]3CC[C@@]21C	inactive

Test: qHTS assay to identify small molecule antagonists of the retinoic acid receptor (RAR) signaling pathway (AID 1159552; note: nearly all actives have a fitted effect of over 50% in size; note: potency is the fitted concentration of half-maximal effect)
Conditions: C3RL4 RARE luciferase reporter, retinol-stimulated, 6 h; series mostly up to 92.4 µM; activity, negative = inhibition: at the top concentration
In short: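 Using a RARE-driven luciferase construct in C3RL4 cells, retinol at 1 uM final provided the agonist stimulus while compounds were co-applied. After 6 hours at 37 C, luminescence was recorded to flag inhibitors of retinol signaling.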

Compound	activity, negative = inhibition	Potency
Cc1cccc([N+](=O)[O-])c1C	-10.7% (inactive)	
Nc1ncnc2nc[nH]c12		inactive
Cc1[nH]c(=O)c(C#N)cc1-c1ccncc1	2.62% [at 42.5 µM] (inactive)	
CN1C(C(=O)Nc2ccccn2)=C(O)c2ccccc2S1(=O)=O		inactive
c1ccc(Nc2ccccc2)cc1	-11% (inactive)	
CC(C)Oc1ccc2c(=O)c(-c3ccccc3)coc2c1		inactive
OC[C@H]1O[C@@H]2O[C@H]3[C@H](O)[C@@H](O)[C@@H](O[C@H]4[C@H](O)[C@@H](O)[C@@H](O[C@H]5[C@H](O)[C@@H](O)[C@@H](O[C@H]6[C@H](O)[C@@H](O)[C@@H](O[C@H]7[C@H](O)[C@@H](O)[C@@H](O[C@H]8[C@H](O)[C@@H](O)[C@@H](O[C@H]1[C@H](O)[C@H]2O)O[C@@H]8CO)O[C@@H]7CO)O[C@@H]6CO)O[C@@H]5CO)O[C@@H]4CO)O[C@@H]3CO		inactive
O=C(OCc1ccccc1)c1ccccc1O		inactive
Nc1ccc(Cl)cc1Cl	4.78% (inactive)	
Cc1cccc(C(=O)O)c1		inactive
CC(C)CC(C)(O)C#CC(C)(O)CC(C)C (stereo not drawn)	-7.04% (inactive)	
C=CC(C)(CCC=C(C)C)OC(C)=O (stereo not drawn)		inactive
c1ccc2cc(Nc3ccc(Nc4ccc5ccccc5c4)cc3)ccc2c1		inactive
CN(C)c1nc(N(C)C)nc(N(C)C)n1		inactive
CCCCNS(=O)(=O)c1ccccc1		inactive
Brc1cc(Oc2cc(Br)c(Br)c(Br)c2Br)c(Br)c(Br)c1Br		inactive
C=C(C)C(=O)OCCOC(=O)C(=C)C	1.35% (inactive)	
O=[N+]([O-])c1ccc2c(c1)Cc1ccccc1-2		inactive
CC(C)OC=O		inactive
COc1ccc(C(=O)CC(=O)c2ccc(C(C)(C)C)cc2)cc1		inactive

Compound	activity, negative = inhibition	Potency
Cn1cnc([N+](=O)[O-])c1Sc1ncnc2nc[nH]c12		48.3 µM (active) and inactive
O=CCc1ccccc1		inactive
CCCCOCCOCCO		inactive
COc1ccc(OC)c(C(O)CNC(=O)CN)c1 (stereo not drawn)		inactive
C[Si](C)(C)O[Si](C)(C)C		inactive
CC(C)=CCCC(C)CCO (stereo not drawn)		inactive
CC(C(=O)O)c1cccc(C(=O)c2ccccc2)c1 (stereo not drawn)		inactive
O=C(c1ccccc1)c1ccccc1O		inactive
Cc1ccc2c(n1)Oc1ccc(C(C)C(=O)OCC(=O)N(C)C)cc1C2 (stereo not drawn)		inactive
CCC(C)(O)CCCC(C)C (stereo not drawn)		inactive
CCCC(=O)O		inactive
C[C@]12CCC(=O)C=C1CC[C@@H]1[C@@H]2C(=O)C[C@@]2(C)[C@H]1CC[C@]2(O)C(=O)CO	-6.22% [at 42.5 µM] (inactive)	
CCCCCCCCCCCO		inactive
O=S(=O)(O)c1ccc(O)cc1		inactive
CCC(C)c1ccccc1O (stereo not drawn)		inactive
Oc1ccc(O)cc1		17.1 µM (active) and 24.3 µM (active) and 10.6 µM (active)
NC=O		inactive
Clc1nc(Cl)c(Cl)c(Cl)c1Cl		inactive
C#C[C@]1(O)CC[C@H]2[C@@H]3CCc4cc(OC)ccc4[C@H]3CC[C@@]21C		inactive

Test: qHTS assay to identify small molecule agonists of the retinoic acid receptor (RAR) signaling pathway (AID 1159553); note: potency is the fitted concentration of half-maximal effect
Conditions: C3RL4 RARE luciferase reporter, agonist, 6 h; series mostly up to 73.3 µM; activation: at the top concentration
In short: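 Cell line C3RL4, RARE luciferase reporter. Treatment: compounds in DMSO, 6 hr, 37 C, 5% CO2, after overnight plating. Detection: luminescence, 30 min RT after reagent.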

Compound	Potency	activation
Cc1cccc([N+](=O)[O-])c1C	inactive	
Nc1ncnc2nc[nH]c12	inactive	
Cc1[nH]c(=O)c(C#N)cc1-c1ccncc1	inactive	
c1ccc(Nc2ccccc2)cc1	inactive	
OC[C@H]1O[C@@H]2O[C@H]3[C@H](O)[C@@H](O)[C@@H](O[C@H]4[C@H](O)[C@@H](O)[C@@H](O[C@H]5[C@H](O)[C@@H](O)[C@@H](O[C@H]6[C@H](O)[C@@H](O)[C@@H](O[C@H]7[C@H](O)[C@@H](O)[C@@H](O[C@H]8[C@H](O)[C@@H](O)[C@@H](O[C@H]1[C@H](O)[C@H]2O)O[C@@H]8CO)O[C@@H]7CO)O[C@@H]6CO)O[C@@H]5CO)O[C@@H]4CO)O[C@@H]3CO	inactive	
O=C(OCc1ccccc1)c1ccccc1O	9.62 µM (active)	
Nc1ccc(Cl)cc1Cl		3.39% (inactive)
C=CC(C)(CCC=C(C)C)OC(C)=O (stereo not drawn)	inactive	
c1ccc2cc(Nc3ccc(Nc4ccc5ccccc5c4)cc3)ccc2c1		-6.28% [at 94.8 µM] (inactive)
CN(C)c1nc(N(C)C)nc(N(C)C)n1	inactive	
Brc1cc(Oc2cc(Br)c(Br)c(Br)c2Br)c(Br)c(Br)c1Br		-5.15% (inactive)
C=C(C)C(=O)OCCOC(=O)C(=C)C	inactive	
O=[N+]([O-])c1ccc2c(c1)Cc1ccccc1-2	inactive	
CC(C)OC=O		5.24% (inactive)
O=CCc1ccccc1	inactive	
CCCCOCCOCCO	inactive	
COc1ccc(OC)c(C(O)CNC(=O)CN)c1 (stereo not drawn)	inactive	
O=C(c1ccccc1)c1ccccc1O	inactive	
Cc1ccc2c(n1)Oc1ccc(C(C)C(=O)OCC(=O)N(C)C)cc1C2 (stereo not drawn)	10.6 µM (active) and 8.41 µM (active)	
CCC(C)(O)CCCC(C)C (stereo not drawn)	inactive	
CCCC(=O)O	inactive	
CCCCCCCCCCCO	inactive	
O=S(=O)(O)c1ccc(O)cc1	inactive	
CCC(C)c1ccccc1O (stereo not drawn)	inactive	
Oc1ccc(O)cc1		-13.4% (inactive)
NC=O	inactive	
C#C[C@]1(O)CC[C@H]2[C@@H]3CCc4cc(OC)ccc4[C@H]3CC[C@@]21C	inactive	
